# PubChem BioAssay AID588453 (National Center for Advancing Translational Sciences (NCATS), 2011)
# The whole screen tested about 390,000 compounds, of which about 4,000 (1%) were called active. Inconclusive results (about 4%) are left out. The entries come from a sample that favours actives as a whole. Where a call stands in place of a potency, no number is given. Values without a mark were called inactive. The call rests on the fitted dose curve; in most records, active means well fitted inhibition curve with a large enough effect; inconclusive means small, poorly fitted or top-dose-only effect; inactive means no such curve, though single readings can be large or run the other way.
# Molecular target: Thioredoxin reductase 1, cytoplasmic (Rattus norvegicus) (UniProt O89049)
# Sequence (O89049 whole entry, looked up): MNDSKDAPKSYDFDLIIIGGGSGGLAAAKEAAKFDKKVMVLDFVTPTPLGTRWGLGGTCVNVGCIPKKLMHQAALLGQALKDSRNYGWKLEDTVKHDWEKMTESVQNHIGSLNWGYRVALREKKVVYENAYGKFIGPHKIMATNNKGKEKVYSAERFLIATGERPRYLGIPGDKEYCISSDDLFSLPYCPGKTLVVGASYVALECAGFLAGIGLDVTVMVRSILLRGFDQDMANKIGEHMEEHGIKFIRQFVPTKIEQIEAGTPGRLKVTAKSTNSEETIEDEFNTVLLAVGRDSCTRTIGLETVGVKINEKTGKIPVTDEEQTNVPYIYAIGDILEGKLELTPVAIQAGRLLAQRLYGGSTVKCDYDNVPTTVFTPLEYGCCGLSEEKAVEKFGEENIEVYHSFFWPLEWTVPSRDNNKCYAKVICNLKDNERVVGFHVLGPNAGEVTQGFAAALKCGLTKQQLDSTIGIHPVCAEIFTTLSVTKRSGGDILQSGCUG
# Assay: qHTS Assay for Inhibitors of Mammalian Selenoprotein Thioredoxin Reductase 1 (TrxR1): qHTS; further: nearly all actives have a fitted effect of over 65% in size
# Details: recombinant rTrxR1, NADPH fluorescence consumption, selenite substrate; series mostly up to 114 µM
# Procedure, shortened: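 Rat TrxR1 (90 nM in the dispensed reagent) was pre-reduced with 400 uM NADPH for 5 min at room temperature, then incubated with compound for 15 min. After 400 uM selenite was added, NADPH fluorescence (Ex 340/Em 450 nm) was followed for 8 min.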
# Potency means the concentration at half of the fitted maximal effect.
SMILES,Potency,"activity change, negative = inhibition"
Cc1ccsc1CN(C(=O)c1oc2ccc(Br)cc2c1C)C1CCS(=O)(=O)C1 (stereo unspecified),inactive,
O=c1[nH]c2cc(Br)ccc2n2cccc12,inactive,
O=C(CCS(=O)(=O)c1ccccc1)N(Cc1cccnc1)c1nc2c(F)cccc2s1,3.98 µM (active),
COc1ccc(N2CCN(C(=O)C3CCCN(C(=O)c4cc5sccc5n4C)C3)CC2)cc1 (stereo unspecified),inactive,
COc1ccccc1N1CCN(C(CNC(=O)C(=O)NCc2ccc(C)cc2)c2cccnc2)CC1 (stereo unspecified),inactive,
COc1ccc(/C=C/c2ccnc3ccccc23)cc1OC,inactive,
O=C(CCN1CCc2ccccc2C(O)(c2ccccc2)C1)c1ccc2c(c1)OCCO2 (stereo unspecified),0.708 µM (active),
CCOc1ccc(C(C)=O)cc1COC(=O)c1cnc(Cl)c(Cl)c1,inactive,
C=CC1=C(C(=O)O)N2C(=O)[C@@H](NC(=O)/C(=N/OCC(=O)O)c3csc(N)n3)[C@H]2SC1,inactive,
COc1ccc(-c2cc(C(F)(F)F)nc(SCC(=O)N(C)Cc3ccccc3)n2)cc1OC,inactive,
O=[N+]([O-])c1cc(S(=O)(=O)CCCN2CCOCC2)ccc1F,11.2 µM (active),
CCOc1ccccc1CNC(=O)c1cnc2c(-c3ccc(OCC)c(OCC)c3)c(C)nn2c1C,inactive,
Cc1cccc(NC(=O)Cn2cc(S(=O)(=O)Cc3ccccc3Cl)c3ccccc32)c1,inactive,
COc1cc(NC(=O)c2noc3c2CSc2ccccc2-3)cc(OC)c1OC,14.1 µM (active),
COc1cccc(-c2nc(S(=O)(=O)c3ccc(C)cc3)c(NCc3ccccc3)o2)c1,inactive,
O=C(NCc1ccco1)c1ccc(NS(=O)(=O)c2cccc([N+](=O)[O-])c2)cc1,inactive,
O=C(NCc1cccnc1)C(=O)NCC(c1cccnc1)N1CCN(c2ccccc2)CC1 (stereo unspecified),inactive,
CCOCCCNC(=O)c1c(NC(=O)c2nc(SC)ncc2Cl)sc2c1CCCC2,inactive,
COc1cccc(CNC(=O)C(=O)NCC(c2cccs2)S(=O)(=O)c2ccccc2)c1 (stereo unspecified),inactive,
O=C(O)/C(=C/c1c(C(=O)O)[nH]c2cc(Cl)cc(Cl)c12)c1ccccc1,inactive,
CC1CC(=NNC(=O)C2COc3ccccc3O2)CC(C)(C)C1 (stereo unspecified),inactive,
Cc1ccc(CCNC(=O)c2ccc(CS(=O)(=O)Cc3cccc(C)c3)o2)cc1,inactive,
COc1ccccc1CNC(=O)CS(=O)(=O)c1cccc2nsnc12,,5.68% [at 57.1 µM]
COc1cc(C2c3cc4c(cc3C(O)C3COC(=O)C23)OCO4)cc(OC)c1OC (stereo unspecified),inactive,

SMILES,Potency,"activity change, negative = inhibition"
CCCCC(O)(CCCC)C(=O)NN(C(=O)CCl)c1ccccc1,10 µM (active),
COc1cc2[nH]c(=S)n(CCN3CCCCC3C)c(=O)c2cc1OC (stereo unspecified),inactive,
CN(C(=N)N)c1ccc(/C=C2\C=Cc3ccccc32)cc1,inactive,
CCOc1ccc(N(Cc2ccccc2)C(=O)c2nc(SCC)ncc2Cl)cc1,inactive,
Cc1ccc(NC(=O)CN2C(=O)C(c3ccc(F)cc3)=NC23CCCCCC3)c(C)c1,inactive,
O=C(O)CCc1cccnc1,inactive,
Cc1ccc(C)c(Nc2nnc(-c3ccc(C)c(S(=O)(=O)N4CCCCC4)c3)c3ccccc23)c1,inactive,
COc1ccc(CCN2C(=O)C3CC=C(C)CC3C2=O)cc1OC (stereo unspecified),inactive,
Cn1cnc([N+](=O)[O-])c1Nc1ccccc1O,inactive,
CCOc1ccc(N(Cc2ccccc2)C(=O)c2nc(S(C)(=O)=O)ncc2Cl)cc1,2.24 µM (active),
C=CCN1C(=O)C(O)(CC(=O)c2ccccn2)c2ccccc21 (stereo unspecified),inactive,
CC1CCCN(Cc2c(O)ccc3c(=O)c(Oc4ccc(C(C)(C)C)cc4)c(C(F)(F)F)oc23)C1 (stereo unspecified),inactive,
c1ccc(C2CNCc3c2ccc2ccccc32)cc1 (stereo unspecified),79.4 µM (active),
Cc1cccc(-c2nnc(SC(C)C(=O)Nc3ccccc3)n2C)c1 (stereo unspecified),inactive,
COc1cc2nc(C#Cc3nc4cc(OC)c(OC)cc4[nH]3)[nH]c2cc1OC,inactive,
Cc1cc2c(cc3c(SCc4nc(-c5ccccc5)oc4C)nnc(C)n32)o1,inactive,
COc1cccc(-c2n[nH]c3c2C(c2cccc(O)c2)N(C)C3=O)c1 (stereo unspecified),inactive,
CCc1nn(CC(=O)Nc2cccc(C)c2C)c(=O)c2cc3sccc3n12,inactive,
CC(C)(C)n1ncc2c(=O)n(Cc3ccc(C(=O)c4ccccc4)cc3)cnc21,inactive,
O=C(Nc1ccc(Cl)cc1)c1cnn2c1NC(=C1CC1)C=C2C(F)F,inactive,
COc1cc(C(=O)N(Cc2ccc(C(C)C)cc2)C2CCS(=O)(=O)C2)cc(OC)c1OC (stereo unspecified),inactive,
O=C(COc1ccccc1)OCc1cc(=O)n2nc(-c3cccs3)sc2n1,inactive,
COC(=O)C1=C(C)N(C(C)c2ccccc2)C(=O)/C1=C\c1ccco1 (stereo unspecified),28.2 µM (active),
COc1ccc(S(=O)(=O)Nc2cccc3cccnc23)c(N)c1,inactive,

SMILES,Potency,"activity change, negative = inhibition"
CC1(C)C=Cc2c(ccc(C(=O)/C=C/c3ccccc3)c2O)O1,inactive,
Brc1ccc(C2=CC(c3ccco3)n3ncnc3N2)cc1 (stereo unspecified),39.8 µM (active),
CCOc1ccc(NC(=O)CN(Cc2ccccc2)S(=O)(=O)c2ccc(Cl)cc2)cc1,inactive,
C=C(C)C(=O)O[C@H]1C/C(C)=C\C(=O)/C=C(\C)[C@H](O)[C@@H]2OC(=O)C(=C)[C@@H]21,39.8 µM (active),
CCOC(=O)Nc1ccc(S(=O)(=O)N(C)C(C)C)cc1,inactive,
CCOC(=O)c1ccc(NC(=O)c2nc(SCc3ccc(F)cc3)ncc2Cl)cc1,inactive,
CCCn1c(=O)c2[nH]c(-c3ccc(OCC(=O)NCCN)cc3)nc2n(CCC)c1=O,inactive,
CCOC(=O)Cc1ccc(NC(=O)Nc2c[nH]c(=O)[nH]c2=O)cc1,inactive,
Cc1ccc(-c2nc(CS(=O)CC(=O)N3CCN(c4ncccn4)CC3)c(C)o2)cc1 (stereo unspecified),10 µM (active),
O=C(CCC1N=C2c3ccccc3N=C(SCc3ccccc3F)N2C1=O)NCCc1ccccc1 (stereo unspecified),inactive,
CN(C)Cc1cn(-c2ccccc2)nc1-c1ccccc1,inactive,
Cc1ccc(C)c2sc(NC(=O)c3ccc(S(=O)(=O)N4CCCC4)cc3)nc12,inactive,
CCc1ccccc1NC(=O)c1ccc2nc(CCc3ccccc3)oc2c1,inactive,
COC(=O)c1sc(NC(=O)COC(=O)C2CCC2)c(C(=O)OC)c1C,inactive,
O=C(NC(=S)NC1CCSC1=O)c1ccccc1F (stereo unspecified),inactive,
Cc1cc(C)c2c(n1)nn1c(-n3ccnc3)cc(C)nc21,8.91 µM (active),
CC1=C(C)CC2C(=O)N(c3cccc4ccccc34)C(=O)C2C1 (stereo unspecified),14.1 µM (active),
Cc1ccc2nc(CNC(=O)c3ccccc3)[nH]c2c1,inactive,
CCOc1ccc(C(=O)CCN2CCOCC2)cc1,3.16 µM (active),
Cn1cc(S(=O)(=O)N2CCCCCC2)cc1C(=O)N1CCN(c2ccc(F)cc2)CC1,inactive,
CCOc1ccc(C(C)NC(=O)CN2C(=O)NC3(CCCCC3)C2=O)cc1OCC (stereo unspecified),inactive,
O=C(Cn1ncc2c3ccccc3n(Cc3ccccc3)c2c1=O)NC1CCCCCC1,inactive,
COc1ccc(C(=O)COC(=O)COc2ccc(C)c(C)c2)cc1,inactive,
Cc1ccc(NC(=O)Cn2nnc3sc4c(c3c2=O)CCC(C)C4)cc1 (stereo unspecified),inactive,

SMILES,Potency,"activity change, negative = inhibition"
Cc1cc[n+](C2CCCCC2)cc1,inactive,
O=C(Nc1ccc([N+](=O)[O-])cc1)c1cnn2c1NC(=C1CC1)C=C2C(F)F,inactive,
COc1ccc(CCNC(=O)Cn2c(=O)n(-c3ccccc3)c(=O)c3c(C)c(C)sc32)cc1OC,inactive,
CNc1ccc(-c2nc(-c3ccco3)no2)cc1[N+](=O)[O-],inactive,
Cc1c(NC(=O)Cc2ccccc2)cccc1-c1nc2cccnc2s1,inactive,
Cc1ccc(N(CC(=O)NCC(C)c2ccccc2)S(=O)(=O)N(C)C)cc1 (stereo unspecified),inactive,
Cn1c(=O)c(C(=O)O)nn(-c2ccccc2)c1=O,inactive,
Cc1ccccc1CN1C[C@@H]2C[C@@H](c3cn(C)nc3-c3ccccc3)N3CCC[C@@]23C1=O,44.7 µM (active),
CCOc1ccc(NC(=O)CCc2c(C)nn(-c3ccc(N4CCCC4)nn3)c2C)cc1,inactive,
CN(C(=O)CC1C(=O)NCCN1Cc1ccc2ccccc2c1)C1CCOCC1 (stereo unspecified),39.8 µM (active),
CO[C@H]1O[C@@H]2O[C@@]3(C)CC[C@@H]4[C@@H](C)CC[C@@H]([C@H]1C)[C@@]24OO3,inactive,
Cc1cc(C)nc(NC(=O)Nc2ccccc2C(F)(F)F)n1,inactive,
NS(=O)(=O)c1cccc(NC(=O)COC(=O)/C=C/c2ccco2)c1,inactive,
CC1CN(C(=O)N2CCC(C(=O)NCc3ccco3)CC2)c2cc(Cl)ccc2O1 (stereo unspecified),inactive,
COc1ccc(C(=O)COC(=O)CCCC(=O)Nc2cc(C(F)(F)F)ccc2Cl)cc1,inactive,
COc1ccc(-c2c3c(=O)n(C)c(=O)n(C)c3c3c(C)nc4ccccc4n23)cc1,inactive,
CCOC(=O)Nc1ccc2c(c1)N(C(=O)CCCl)c1ccccc1[S@]2=O,50.1 µM (active),
CC1=Nc2cc(C(=O)NCc3ccc(C)cc3)ccc2Sc2ccc(Cl)cc21,inactive,
COc1ccc(CN2CCC(n3nccc3NC(=O)CCCc3ccccc3)CC2)cc1C,inactive,
CCCCNC(=O)CN1C(=O)NC(Cc2ccccc2)(Cc2ccccc2)C1=O,inactive,
COc1ccccc1/C=C/C(=O)OCC(=O)NC1CCCCCC1,inactive,
NCCCC[C@@H]1NC(=O)[C@H](CCC(=O)O)NC(=O)c2cc([N+](=O)[O-])cc(I)c2NCC[C@@H](C(N)=O)NC1=O,inactive,
c1ccc(CSc2nnc(-c3ccco3)c(-c3ccco3)n2)cc1,2.51 µM (active),
Cc1cc(C)c(NC(=O)c2cc3sc(Cl)cc3n2C)c(C)c1,inactive,
